This note sets out measurements from the supplement of paper PMC9262897, “Low-cost anti-mycobacterial drug discovery using engineered E. coli” (Nature Communications, 2022).

Counter-ions that a name gives are not always drawn. ± gives the standard deviation of the averaged measurements.

One test concerns E. coli TESEC Mtb Alr. The test can be described thus: growth (OD600 after 10 h); higher = more growth (less inhibition). The settings on record: arabinose 10000000 nM; compound 0.1 mM; raw OD600 reference: median of DMSO wells 0.146, cell-free background 0.041. As to the method:
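TESEC Mtb Alr E. coli, or the Alr+ wild-type control, in 384-well plates with Prestwick library compounds at 0.1 mM and 1% DMSO, across arabinose induction levels of 1E3 to 1E7 nM. Growth is read as OD600 after 10 h at 37 °C in triplicate biological replicates.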
The molecule `CC(C)(C)NCC(O)c1ccccc1Cl` (stereo not drawn) [Tulobuterol] returned a growth of 0.1357 ± 0.00093.
Still for that read-out and setting: the figure for `Clc1ccc(C(OCCN2CCCCC2)c2ccccc2)cc1` (stereo not drawn) [Cloperastine hydrochloride] is 0.0546 ± 0.00059; for `CN(C)C(=O)Oc1cc(OC(=O)N(C)C)cc(C(O)CNC(C)(C)C)c1` (stereo not drawn) [Bambuterol hydrochloride] it is 0.141 ± 0.0068.
Same read-out and setting: the figure for `C[C@@H]1C[C@@H]([C@H](O)CC2CC(=O)NC(=O)C2)C(=O)[C@@H](C)C1` [Cycloheximide] is 0.157 ± 0.0081; for `CC(Cc1ccc(O)cc1)NCC(O)c1cc(O)cc(O)c1` (stereo not drawn) [Fenoterol hydrobromide] it is 0.143 ± 0.0091.
`COc1ccc(CCN)cc1OC` [Homoveratrylamine] returned a growth of 0.131 ± 0.002.
Same read-out and setting: the value for `C(#CCN1CCCC1)CN1CCCC1` [Tremorine dihydrochloride] was 0.162 ± 0.008.
The same measure, in the same setting: the value for `O=C1CC[C@@]2(O)[C@H]3Cc4ccc(O)c5c4[C@@]2(CCN3CC2CC2)[C@H]1O5` [Naltrexone hydrochloride dihydrate] was 0.139 ± 0.0097; that for `C[N+]1(C)CCCC(OC(=O)C(O)(c2ccccc2)c2ccccc2)C1` (stereo not drawn) [Mepenzolate bromide] was 0.137 ± 0.0056; that for `C1CCc2nnnn2CC1` [Pentylenetetrazole] was 0.141 ± 0.007.
Still for that read-out and setting: the value for `CC(=O)NC1CCSC1=O` (racemic) [N-Acetyl-DL-homocysteine Thiolactone] was 0.144 ± 0.0094; that for `CNC(C)(C)Cc1ccccc1` [Mephentermine hemisulfate] was 0.138 ± 0.0038; that for `N[C@@H]1C[C@H]1c1ccccc1` [Tranylcypromine hydrochloride] was 0.141 ± 0.0022.
Consider `CC(NC(C)(C)C)C(=O)c1cccc(Cl)c1` (stereo not drawn) [Bupropion hydrochloride], for which the growth was 0.136 ± 0.0076.
Same read-out and setting: the value for `CCC(=O)O[C@@](Cc1ccccc1)(c1ccccc1)[C@@H](C)CN(C)C` [Levopropoxyphene napsylate] was 0.15 ± 0.0048; that for `COP(=O)(OC)C(O)C(Cl)(Cl)Cl` (stereo not drawn) [Trichlorfon] was 0.146 ± 0.0059; that for `CCN[C@@H](C)Cc1cccc(C(F)(F)F)c1` [Dexfenfluramine hydrochloride] was 0.158 ± 0.0058.
Same read-out and setting: the figure for `CN1C(=O)CCS(=O)(=O)C1c1ccc(Cl)cc1` (stereo not drawn) [Chlormezanone] is 0.146 ± 0.005; for `O=c1c2ccccc2[se]n1-c1ccccc1` [Ebselen] it is 0.164 ± 0.0046.
The same measure, in the same setting: the figure for `C[C@@H]1CN([C@H]2CC[C@](C#N)(c3ccc(F)cc3)CC2)CC[C@]1(C(=O)O)c1ccccc1` [Levocabastine hydrochloride] is 0.154 ± 0.0047.
Regarding `C[N+]12CCC(CC1)C(OC(=O)C(O)(c1ccccc1)c1ccccc1)C2` (stereo not drawn) [Clidinium bromide], the growth was determined as 0.132 ± 0.0086.
Same read-out and setting: the figure for `C[C@]12CCC(=O)C(O)=C1CC[C@@H]1[C@@H]2CC[C@]2(C)C(=O)CC[C@@H]12` [Formestane] is 0.1103 ± 0.00057; for `NCCCNCCSP(=O)(O)O` [Amifostine] it is 0.145 ± 0.0044; for `CC(C)(N)Cc1ccccc1` [Phentermine hydrochloride] it is 0.138 ± 0.0031.
Same read-out and setting: the value for `CN[C@@H]1C[C@@H](c2ccc(Cl)c(Cl)c2)c2ccccc21` [Indatraline hydrochloride] was 0.0445 ± 0.002.
On the same count and under the same terms, the figure for `C[C@@H]1CC[C@H]2[C@@H](C)C(=O)O[C@@H]3O[C@@]4(C)CC[C@@H]1[C@]32OO4` [Artemisinin] is 0.135 ± 0.0031; for `CCCC[N+]1(C)[C@@H]2CC(OC(=O)[C@H](CO)c3ccccc3)C[C@H]1[C@@H]1O[C@@H]12` (stereo partly drawn) [Butylscopolammonium (n-) bromide] it is 0.132 ± 0.0029.
For `O=P1(NCCCl)OCCCN1CCCl` (stereo not drawn) [Ifosfamide], the growth was 0.137 ± 0.0089.
The same measure, in the same setting: the value for `CCN(C(C)=O)c1cccc(-c2ccnc3c(C#N)cnn23)c1` [Zaleplon] was 0.132 ± 0.0056.
For the molecule `C[C@]12CCC(=O)C=C1CC[C@@H]1[C@@H]2C(=O)C[C@]2(C)C(=O)CC[C@@H]12` [Adrenosterone], the growth was determined as 0.123 ± 0.0015.
The same measure, in the same setting: the value for `CN1CCN(C(=O)OC2c3nccnc3C(=O)N2c2ccc(Cl)cn2)CC1` (stereo not drawn) [Zopiclone] was 0.138 ± 0.0054.
On the same count and under the same terms, the value for `O=C(O)CCCc1ccc(N(CCCl)CCCl)cc1` [Chlorambucil] was 0.135 ± 0.0069.
The same measure, in the same setting: the value for `CCC1(C)CC(=O)NC(=O)C1` [Bemegride] was 0.135 ± 0.0098.
In turn, `CCCCCC[C@H]1C(=O)O[C@H](C)[C@H](NC(=O)c2cccc(NC=O)c2O)C(=O)O[C@@H](C)[C@@H]1OC(=O)CC(C)C` [Antimycin A] showed a growth of 0.159 ± 0.0018.
On the same count and under the same terms, the figure for `CC(=O)OCC1=C(C(=O)O)N2C(=O)[C@@H](N)[C@H]2SC1` [Cephalosporanic acid, 7-amino] is 0.151 ± 0.0034; for `CC(N)C(O)c1ccccc1` (stereo not drawn) [Phenylpropanolamine hydrochloride] it is 0.148 ± 0.0054.
Still for that read-out and setting: the value for `C[C@]12Cc3c[nH]nc3C[C@@H]1CC[C@@H]1[C@@H]2CC[C@@]2(C)[C@H]1CC[C@]2(C)O` [Stanozolol] was 0.139 ± 0.0021.
Still for that read-out and setting: the figure for `NC(=O)CN1CCCC1=O` [Piracetam] is 0.15 ± 0.0043.
`O=P1(N(CCCl)CCCl)NCCCO1` (stereo not drawn) [Cyclophosphamide] yielded a growth of 0.137 ± 0.0039.

The subject of a further test is E. coli TESEC Mtb Asd. The test is described as above. The conditions noted are these: arabinose induction (level): High; compound 0.1 mM; raw OD600 reference: median of DMSO wells 0.331, cell-free background 0.041. The protocol:
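TESEC E. coli strains in which the native enzyme is deleted and replaced by arabinose-inducible Mtb Asd, DapB, CysH or TrpD, each grown in its selective medium. Strains were screened against the Prestwick library at 0.1 mM and 1% DMSO in 384-well format at low and high arabinose induction. Growth is read as OD600 after 10 h in triplicate.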
As to `CC(C)(C)NCC(O)c1ccccc1Cl` (stereo not drawn) [Tulobuterol], the growth came to 0.246 ± 0.067.
Same read-out and setting: the value for `Clc1ccc(C(OCCN2CCCCC2)c2ccccc2)cc1` (stereo not drawn) [Cloperastine hydrochloride] was 0.113 ± 0.002; that for `CN(C)C(=O)Oc1cc(OC(=O)N(C)C)cc(C(O)CNC(C)(C)C)c1` (stereo not drawn) [Bambuterol hydrochloride] was 0.328 ± 0.026; that for `C[C@@H]1C[C@@H]([C@H](O)CC2CC(=O)NC(=O)C2)C(=O)[C@@H](C)C1` [Cycloheximide] was 0.469 ± 0.0092.
The same measure, in the same setting: the value for `CC(Cc1ccc(O)cc1)NCC(O)c1cc(O)cc(O)c1` (stereo not drawn) [Fenoterol hydrobromide] was 0.298 ± 0.046.
The same measure, in the same setting: the figure for `COc1ccc(CCN)cc1OC` [Homoveratrylamine] is 0.225 ± 0.018.
In turn, `C(#CCN1CCCC1)CN1CCCC1` [Tremorine dihydrochloride] came in with a growth of 0.425 ± 0.059.
In the case of `O=C1CC[C@@]2(O)[C@H]3Cc4ccc(O)c5c4[C@@]2(CCN3CC2CC2)[C@H]1O5` [Naltrexone hydrochloride dihydrate], the growth came out at 0.224 ± 0.013.
In turn, `C[N+]1(C)CCCC(OC(=O)C(O)(c2ccccc2)c2ccccc2)C1` (stereo not drawn) [Mepenzolate bromide] showed a growth of 0.307 ± 0.038.
Same read-out and setting: the value for `C1CCc2nnnn2CC1` [Pentylenetetrazole] was 0.402 ± 0.0048.
Regarding `CC(=O)NC1CCSC1=O` (racemic) [N-Acetyl-DL-homocysteine Thiolactone], the growth is 0.29 ± 0.041.
Still for that read-out and setting: the value for `CNC(C)(C)Cc1ccccc1` [Mephentermine hemisulfate] was 0.273 ± 0.036; that for `N[C@@H]1C[C@H]1c1ccccc1` [Tranylcypromine hydrochloride] was 0.354 ± 0.034.
On the same count and under the same terms, the figure for `CC(NC(C)(C)C)C(=O)c1cccc(Cl)c1` (stereo not drawn) [Bupropion hydrochloride] is 0.356 ± 0.055.
On the same count and under the same terms, the figure for `CCC(=O)O[C@@](Cc1ccccc1)(c1ccccc1)[C@@H](C)CN(C)C` [Levopropoxyphene napsylate] is 0.169 ± 0.019.
With `COP(=O)(OC)C(O)C(Cl)(Cl)Cl` (stereo not drawn) [Trichlorfon], the growth turned out to be 0.348 ± 0.072.
Still for that read-out and setting: the value for `CCN[C@@H](C)Cc1cccc(C(F)(F)F)c1` [Dexfenfluramine hydrochloride] was 0.235 ± 0.033.
Same read-out and setting: the value for `CN1C(=O)CCS(=O)(=O)C1c1ccc(Cl)cc1` (stereo not drawn) [Chlormezanone] was 0.328 ± 0.08; that for `O=c1c2ccccc2[se]n1-c1ccccc1` [Ebselen] was 0.0698 ± 0.0046.
Still for that read-out and setting: the figure for `C[C@@H]1CN([C@H]2CC[C@](C#N)(c3ccc(F)cc3)CC2)CC[C@]1(C(=O)O)c1ccccc1` [Levocabastine hydrochloride] is 0.212 ± 0.033; for `C[N+]12CCC(CC1)C(OC(=O)C(O)(c1ccccc1)c1ccccc1)C2` (stereo not drawn) [Clidinium bromide] it is 0.288 ± 0.035; for `C[C@]12CCC(=O)C(O)=C1CC[C@@H]1[C@@H]2CC[C@]2(C)C(=O)CC[C@@H]12` [Formestane] it is 0.13 ± 0.017.
`NCCCNCCSP(=O)(O)O` [Amifostine] had a growth of 0.372 ± 0.057.
On the same count and under the same terms, the figure for `CC(C)(N)Cc1ccccc1` [Phentermine hydrochloride] is 0.318 ± 0.043.
Same read-out and setting: the value for `CN[C@@H]1C[C@@H](c2ccc(Cl)c(Cl)c2)c2ccccc21` [Indatraline hydrochloride] was 0.0513 ± 0.0011; that for `C[C@@H]1CC[C@H]2[C@@H](C)C(=O)O[C@@H]3O[C@@]4(C)CC[C@@H]1[C@]32OO4` [Artemisinin] was 0.219 ± 0.025; that for `CCCC[N+]1(C)[C@@H]2CC(OC(=O)[C@H](CO)c3ccccc3)C[C@H]1[C@@H]1O[C@@H]12` (stereo partly drawn) [Butylscopolammonium (n-) bromide] was 0.372 ± 0.073.
Same read-out and setting: the figure for `O=P1(NCCCl)OCCCN1CCCl` (stereo not drawn) [Ifosfamide] is 0.374 ± 0.074.
The molecule `CCN(C(C)=O)c1cccc(-c2ccnc3c(C#N)cnn23)c1` [Zaleplon] came in with a growth of 0.243 ± 0.034.
Same read-out and setting: the value for `C[C@]12CCC(=O)C=C1CC[C@@H]1[C@@H]2C(=O)C[C@]2(C)C(=O)CC[C@@H]12` [Adrenosterone] was 0.256 ± 0.03; that for `CN1CCN(C(=O)OC2c3nccnc3C(=O)N2c2ccc(Cl)cn2)CC1` (stereo not drawn) [Zopiclone] was 0.291 ± 0.062.
Still for that read-out and setting: the value for `O=C(O)CCCc1ccc(N(CCCl)CCCl)cc1` [Chlorambucil] was 0.258 ± 0.086; that for `CCC1(C)CC(=O)NC(=O)C1` [Bemegride] was 0.318 ± 0.043.
On the same count and under the same terms, the figure for `CCCCCC[C@H]1C(=O)O[C@H](C)[C@H](NC(=O)c2cccc(NC=O)c2O)C(=O)O[C@@H](C)[C@@H]1OC(=O)CC(C)C` [Antimycin A] is 0.24 ± 0.017; for `CC(=O)OCC1=C(C(=O)O)N2C(=O)[C@@H](N)[C@H]2SC1` [Cephalosporanic acid, 7-amino] it is 0.273 ± 0.018; for `CC(N)C(O)c1ccccc1` (stereo not drawn) [Phenylpropanolamine hydrochloride] it is 0.399 ± 0.022.
Regarding `C[C@]12Cc3c[nH]nc3C[C@@H]1CC[C@@H]1[C@@H]2CC[C@@]2(C)[C@H]1CC[C@]2(C)O` [Stanozolol], the growth amounted to 0.157 ± 0.011.
Still for that read-out and setting: the value for `NC(=O)CN1CCCC1=O` [Piracetam] was 0.302 ± 0.06.
`O=P1(N(CCCl)CCCl)NCCCO1` (stereo not drawn) [Cyclophosphamide] returned a growth of 0.341 ± 0.066.
